Results: PubChem BioAssay (NCATS)
Inconclusive results are not listed. Calls of active or inactive are those of the source. Unless noted, the call rests on the fitted dose curve; in most records, active means well fitted curve in the direction sought with a large enough effect; inconclusive means small, poorly fitted or top-dose-only effect, or another doubt; inactive means no such curve, though single readings can be large; an effect the other way counts as inactive or inconclusive.

Columns and labels:
[1] = target: Voltage-gated inwardly rectifying potassium channel KCNH2 (Homo sapiens) (UniProt Q12809); experiment: qHTS Assay for Small Molecule Inhibitors of the Human hERG Channel Activity (AID 588834);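 further: lower thallium flux fluorescence means stronger hERG block; nearly all actives have a fitted effect of over 50% in size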; further: potency means the concentration at half of the fitted maximal effect
Sequence of Voltage-gated inwardly rectifying potassium channel KCNH2 (Homo sapiens) (Q12809 whole entry, looked up): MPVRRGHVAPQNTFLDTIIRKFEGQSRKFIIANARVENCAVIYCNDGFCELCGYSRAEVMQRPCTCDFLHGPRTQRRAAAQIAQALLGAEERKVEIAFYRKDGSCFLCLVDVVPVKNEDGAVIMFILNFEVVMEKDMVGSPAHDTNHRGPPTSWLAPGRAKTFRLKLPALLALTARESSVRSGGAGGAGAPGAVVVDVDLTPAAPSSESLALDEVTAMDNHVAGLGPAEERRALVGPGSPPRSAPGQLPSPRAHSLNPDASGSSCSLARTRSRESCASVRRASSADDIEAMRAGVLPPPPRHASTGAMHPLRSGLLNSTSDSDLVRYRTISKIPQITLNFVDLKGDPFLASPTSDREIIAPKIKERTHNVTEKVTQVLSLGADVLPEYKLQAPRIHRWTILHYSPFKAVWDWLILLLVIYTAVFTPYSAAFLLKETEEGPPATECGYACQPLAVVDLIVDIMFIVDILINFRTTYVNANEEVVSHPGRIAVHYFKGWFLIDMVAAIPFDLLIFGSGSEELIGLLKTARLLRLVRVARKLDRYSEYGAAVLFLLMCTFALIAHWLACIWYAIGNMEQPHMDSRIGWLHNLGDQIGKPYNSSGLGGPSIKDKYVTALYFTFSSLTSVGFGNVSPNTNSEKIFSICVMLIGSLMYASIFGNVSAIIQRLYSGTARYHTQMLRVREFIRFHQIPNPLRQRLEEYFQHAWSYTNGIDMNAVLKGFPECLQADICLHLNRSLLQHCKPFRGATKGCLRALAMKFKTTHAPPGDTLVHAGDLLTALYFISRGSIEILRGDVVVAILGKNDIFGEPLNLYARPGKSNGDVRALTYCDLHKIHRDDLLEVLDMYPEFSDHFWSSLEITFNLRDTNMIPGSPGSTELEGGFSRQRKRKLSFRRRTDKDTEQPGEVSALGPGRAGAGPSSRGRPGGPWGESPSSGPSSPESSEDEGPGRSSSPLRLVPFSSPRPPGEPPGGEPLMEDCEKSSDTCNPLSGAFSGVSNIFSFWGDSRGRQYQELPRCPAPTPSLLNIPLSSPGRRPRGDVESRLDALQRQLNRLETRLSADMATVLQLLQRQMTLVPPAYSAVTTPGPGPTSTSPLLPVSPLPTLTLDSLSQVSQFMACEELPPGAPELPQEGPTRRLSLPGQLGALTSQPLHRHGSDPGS
Summary of the method: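 Measured: FluxOR fluorescence after thallium stimulation in U2OS cells transduced with hERG by baculovirus. Compounds pre-incubated around 10 min; medium Opti-MEM with 2% FCS. AC50 from Hill equation.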

[2] = target: Luciferin 4-monooxygenase (Photinus pyralis) (UniProt P08659); experiment: Biochemical firefly luciferase enzyme assay for NPC (AID 624030); further: nearly all actives have a fitted effect of over 70% in size; further: potency means the concentration at half of the fitted maximal effect
Sequence of Luciferin 4-monooxygenase (Photinus pyralis) (P08659 whole entry, looked up): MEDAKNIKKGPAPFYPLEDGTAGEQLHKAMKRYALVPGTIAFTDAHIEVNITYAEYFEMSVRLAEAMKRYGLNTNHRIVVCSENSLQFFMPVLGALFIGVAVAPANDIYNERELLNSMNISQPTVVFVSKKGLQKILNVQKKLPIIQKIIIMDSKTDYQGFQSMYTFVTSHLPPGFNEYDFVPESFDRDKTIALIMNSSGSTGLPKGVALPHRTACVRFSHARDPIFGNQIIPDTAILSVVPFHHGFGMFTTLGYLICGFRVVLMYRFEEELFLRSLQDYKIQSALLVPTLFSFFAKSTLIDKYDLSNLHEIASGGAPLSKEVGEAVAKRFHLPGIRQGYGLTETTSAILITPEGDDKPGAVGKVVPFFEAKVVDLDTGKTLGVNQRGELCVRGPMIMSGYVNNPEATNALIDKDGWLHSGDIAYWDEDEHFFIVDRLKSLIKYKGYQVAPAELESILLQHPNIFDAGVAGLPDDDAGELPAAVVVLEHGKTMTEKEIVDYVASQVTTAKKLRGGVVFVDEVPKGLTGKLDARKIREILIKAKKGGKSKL
Summary of the method: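 Counter-screen for direct inhibition of the luciferase enzyme by approved-drug library compounds, run at 10 nM enzyme in 50 mM Tris acetate (final). Luminescence was read within 5 min of enzyme-buffer addition and normalized to PTC124 versus DMSO (0%).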

[3] = S16 Schwann cell viability assay (CellTiter-Glo assay) (AID 624031);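 further: cellular ATP luminescence as a viability measure; series mostly up to about 58 µM; nearly all actives have a fitted effect of over 70% in size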
Summary of the method: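 Luminescent ATP read-out (CellTiter-Glo) after 24 h compound exposure of native S16 rat Schwann cells at 37 °C. Signals were normalized between cell-free wells and DMSO-treated cells, set as 0% activity.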

[4] = target: Glutaminase kidney isoform, mitochondrial (Homo sapiens) (UniProt O94925); experiment: qHTS for Inhibitors of Glutaminase (GLS): LOPAC Validation (AID 624146);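 further: glutamate product detected by oxidase and peroxidase coupled Amplex red fluorescence gain; series mostly up to about 46 µM; nearly all actives have a fitted effect of over 60% in size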
Sequence of Glutaminase kidney isoform, mitochondrial (Homo sapiens) (O94925 whole entry, looked up, canonical isoform): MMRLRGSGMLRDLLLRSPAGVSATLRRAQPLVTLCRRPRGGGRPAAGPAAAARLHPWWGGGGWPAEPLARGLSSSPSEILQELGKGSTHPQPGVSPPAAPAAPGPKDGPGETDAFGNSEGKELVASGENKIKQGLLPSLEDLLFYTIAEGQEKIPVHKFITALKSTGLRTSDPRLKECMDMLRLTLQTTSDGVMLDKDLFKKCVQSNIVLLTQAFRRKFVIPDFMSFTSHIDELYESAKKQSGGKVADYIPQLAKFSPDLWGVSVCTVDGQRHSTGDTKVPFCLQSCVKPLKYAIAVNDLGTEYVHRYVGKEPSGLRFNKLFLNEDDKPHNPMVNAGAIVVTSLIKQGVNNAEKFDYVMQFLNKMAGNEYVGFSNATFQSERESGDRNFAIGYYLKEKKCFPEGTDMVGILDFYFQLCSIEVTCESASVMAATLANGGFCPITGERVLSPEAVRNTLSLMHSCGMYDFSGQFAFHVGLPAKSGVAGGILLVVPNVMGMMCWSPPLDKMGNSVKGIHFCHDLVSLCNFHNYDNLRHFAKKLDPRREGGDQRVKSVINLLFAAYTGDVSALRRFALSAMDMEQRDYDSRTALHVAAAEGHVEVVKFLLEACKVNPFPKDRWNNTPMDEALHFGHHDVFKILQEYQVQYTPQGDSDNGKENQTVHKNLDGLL
Summary of the method: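 hKGA; 45 mM KH2PO4 pH 8.2 + 0.02% Tween-20; cpd via pin tool; 1 mM Gln soln; GluOx/HRP/Amplex Red; RT 30 min; fluor. t0 & final.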

[5] = qHTS of Trypanosoma Brucei Inhibitors: LOPAC Validation (AID 624147)
Summary of the method: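 Enzyme and substrate buffer are dispensed first and compound is pin-transferred. ADP at 130 uM final then starts the reaction, which runs 45 min at room temperature. Detection reagent is added for 10 min before luminescence is imaged.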

[6] = target: Glucagon-like peptide 1 receptor (Homo sapiens) (UniProt P43220); experiment: qHTS of GLP-1 Receptor Agonists: LOPAC Validation (AID 624148);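 further: higher luminescence signal means agonism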
Sequence of Glucagon-like peptide 1 receptor (Homo sapiens) (P43220 whole entry, looked up): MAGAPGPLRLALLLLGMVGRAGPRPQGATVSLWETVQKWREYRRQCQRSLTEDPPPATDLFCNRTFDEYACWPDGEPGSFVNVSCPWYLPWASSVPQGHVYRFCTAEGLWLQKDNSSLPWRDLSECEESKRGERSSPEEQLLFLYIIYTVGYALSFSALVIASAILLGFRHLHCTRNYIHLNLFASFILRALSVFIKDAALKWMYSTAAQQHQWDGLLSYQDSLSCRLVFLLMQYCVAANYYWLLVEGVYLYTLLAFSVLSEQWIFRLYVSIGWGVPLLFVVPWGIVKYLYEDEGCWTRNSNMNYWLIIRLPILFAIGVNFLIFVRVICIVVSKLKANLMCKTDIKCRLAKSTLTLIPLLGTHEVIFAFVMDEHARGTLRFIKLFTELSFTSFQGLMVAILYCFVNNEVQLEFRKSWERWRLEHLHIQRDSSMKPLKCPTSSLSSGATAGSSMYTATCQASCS
Summary of the method: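 HEK293 cells stably co-expressing a cAMP-responsive luciferase reporter and a hypersensitive GLP-1R were plated 12 h at 37 °C and exposed to compounds for 4-6 hr at 37 °C, 5% CO2. Luminescence was read 12 min after adding detection reagent.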

[7] = S16 Schwann cell PMP22 intronic element firefly luciferase assay (AID 624032); further: nearly all actives have a fitted effect of over 30% in size; further: potency means the concentration at half of the fitted maximal effect
Summary of the method: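 Rat S16 Schwann cells stably carrying a PMP22 intronic element-driven Fluc reporter were seeded overnight, then exposed to compounds for 24 h at 37 °C. Luminescence was normalized to PTC124 (positive control) and DMSO (0% activity).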

[8] = S16 Schwann cell PMP22 intronic element beta-lactamase assay (AID 624044; calls by dose curve; further: nearly all actives have a fitted effect of over 15% in size)
Summary of the method: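 Rat S16 Schwann cells with beta-Lac driven by a PMP22 intronic element, compound-treated 24 h at 37 °C. LiveBLAzer FRET B/G read: 460 nm normalized to potassium clavulanate vs DMSO; 535 nm FRET as viability; concentration-effect curves classified.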

Measured: Potency

O=C1CCc2cc(OCCCCc3nnnn3C3CCCCC3)ccc2N1
inactive: [1] | [2] | [3] | [4] | [5] | [6]

CNC(=O)c1ccccc1Sc1ccc2c(/C=C/c3ccccn3)n[nH]c2c1
active: [2] 0.51 µM

O=c1n(CCCN2CCN(c3cccc(Cl)c3)CC2)nc2ccccn12
inactive: [2] | [3] | [7] | [4] | [5] | [6]

CC(C)C[C@H](NC(=O)[C@@H](O)[C@H](N)Cc1ccccc1)C(=O)O
inactive: [2] | [3] | [7] | [8] | [4] | [5] | [6]

O=C(O)COCCN1CCN(C(c2ccccc2)c2ccc(Cl)cc2)CC1 (stereo unspecified)
inactive: [4] | [5] | [6]

NCCCC(N)(C(=O)O)C(F)F (stereo unspecified)
inactive: [2] | [3] | [7] | [8] | [4] | [5] | [6]

Cc1ccc(N(CC2=NCCN2)c2cccc(O)c2)cc1
inactive: [2] | [3] | [7] | [8] | [5] | [6]

Cc1oncc1C(=O)Nc1ccc(C(F)(F)F)cc1
inactive: [1] | [3] | [7] | [4] | [5] | [6]

O=C(Nc1nc2ccccc2n1CCN1CCOCC1)c1cccc([N+](=O)[O-])c1
inactive: [4] | [5] | [6]

Cc1cccc(-c2[nH]c(C(C)(C)C)nc2-c2ccc3nccnc3c2)n1
inactive: [4] | [5] | [6]

Cn1cnc2c(F)c(Nc3ccc(Br)cc3Cl)c(C(=O)NOCCO)cc21
inactive: [2]

CCn1cc(C(=O)O)c(=O)c2cc(F)c(N3CCNC(C)C3)c(F)c21 (stereo unspecified)
inactive: [4] | [5] | [6]

Cc1cc2c(C(C)C)c(O)c(O)c(C=O)c2c(O)c1-c1c(C)cc2c(C(C)C)c(O)c(O)c(C=O)c2c1O
inactive: [1] | [7] | [8] | [4] | [5] | [6]

OC(CCN1CCCCC1)(c1ccccc1)C1CC2C=CC1C2 (stereo unspecified)
inactive: [2] | [4] | [5] | [6]

OC(CN1CCC(Cc2ccc(F)cc2)CC1)c1ccc(Cl)cc1 (stereo unspecified)
inactive: [2] | [7] | [4] | [5] | [6]
active: [1] 0.0178 µM

CCCc1nn(C)c2c(=O)[nH]c(-c3cc(S(=O)(=O)N4CCN(C)CC4)ccc3OCC)nc12
inactive: [2] | [3] | [8]

CCc1ccc(CCOc2ccc(CC3SC(=O)NC3=O)cc2)nc1 (stereo unspecified)
inactive: [1] | [3] | [7] | [8]

CCOC(=O)N1CCC(=C2c3ccc(Cl)cc3CCc3cccnc32)CC1
inactive: [2] | [3] | [8] | [5] | [6]

Cc1[nH]c(=O)c(C#N)cc1-c1ccc2nccn2c1
inactive: [1] | [2] | [3] | [5] | [6]

CCOC(=O)C1=C[C@@]2(CC)CCCN3CCc4c(n1c1ccccc41)[C@H]32
inactive: [2]

Nc1ncnc2nc(-c3ccc(N4CCOCC4)nc3)cc(-c3cccc(Br)c3)c12
inactive: [4] | [5]

C#Cc1cccc(Nc2ncnc3cc(OCCOC)c(OCCOC)cc23)c1
inactive: [1] | [2] | [7] | [8]

O=C(NOC[C@H](O)CO)c1ccc(F)c(F)c1Nc1ccc(I)cc1F
inactive: [2]

c1ccc([C@H]2CN3CCSC3=N2)cc1
inactive: [1] | [4] | [5] | [6]

C1COC(NC(C2CC2)C2CC2)=N1
inactive: [1] | [2] | [4] | [5] | [6]

CCN(CC)CCCC(C)Nc1ccnc2cc(Cl)ccc12 (stereo unspecified)
inactive: [4] | [5] | [6]

Clc1ccc(Nc2nnc(Cc3ccncc3)c3ccccc23)cc1
inactive: [2] | [8]
active: [7] 20.3 µM

Nc1nc2ccc(OC(F)(F)F)cc2s1
inactive: [3] | [7] | [4] | [5] | [6]

Cc1cnc(NC(=O)C2=C(O)c3ccccc3S(=O)(=O)N2C)s1
inactive: [1] | [2] | [4] | [5]

CCC(C)N(C)C(=O)c1cc2ccccc2c(-c2ccccc2Cl)n1 (stereo unspecified)
inactive: [1] | [4] | [5] | [6]
